A number with no mark means an inactive call. Entries that show only a call come without a potency. Calls of active or inactive are those of the source. Calls follow the shape of the dose curve; as a rule, active = well fitted inhibition curve with a large enough effect; inconclusive = small, poorly fitted or top-dose-only effect; inactive = flat fitted curve, though single readings scatter. Where a SMILES comes first, the peptide text is derived from it. Bridges are numbered along the chain shown (N, C = ends). [ ]: non-standard residue; d: D form. The star is where a group is joined. X1 = CCC(C)C(N)C1=NC(C(=O)*)CS1; dOrn = NCCC[C@@H](N)C(=O)O

The experiment deals with Luciferin 4-monooxygenase (Photinus pyralis) (UniProt P08659). The experiment is described as follows: Primary firefly luciferase (FLuc) qHTS assay for identification of artifact compounds. (AID 1845220). Also: nearly all actives have a fitted effect of over 60% in size. The following applies: purified firefly luciferase, luminescence, 5 min; series mostly up to 54.1 µM. The method, boiled down: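 Reaction readout was CCD-imaged luminescence, taken 5 min after adding 10 nM purified firefly enzyme to compound-treated wells holding 10 uM luciferin and ATP in pH 7.6 buffer.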
As to `C[C@@H]1C(=O)O[C@H]2CC34[C@H]5C[C@@H](C(C)(C)C)C36[C@@H](OC(=O)[C@@H]6O)OC4(C(=O)O5)[C@]21O` (some centres not stated), the Potency entry was “inactive”. With `CCC(C)C(N)C1=NC(C(=O)N[C@@H](CC(C)C)C(=O)N[C@H](CCC(=O)O)C(=O)N[C@H](C(=O)N[C@H]2CCCCNC(=O)[C@H](CC(N)=O)NC(=O)[C@@H](CC(=O)O)NC(=O)[C@H](Cc3cnc[nH]3)NC(=O)[C@@H](Cc3ccccc3)NC(=O)[C@H]([C@@H](C)CC)NC(=O)[C@@H](CCCN)NC2=O)[C@@H](C)CC)CS1` (some centres not stated) (X1-L[dE]IK[dOrn]I[dF]H[dD]N; lactam 4-C), the Potency result is “inactive”. In the case of `CC1(C)CCC(C)(C)c2cc3c(cc21)Sc1ccccc1N=C3c1ccc(C(=O)O)cc1`, the Potency result is “inactive”. Consider `C=C[C@@]1(C)CC(=O)C2[C@](C)(O1)[C@@H](OC(C)=O)[C@@H](O)[C@H]1C(C)(C)CCC[C@]21C` (some centres not stated), for which the outcome is “inactive [at 11.6 µM]”. Turning to `C[C@@H]1CCC2C(C)(C)[C@H](O)CC[C@]2(C)[C@@]12Cc1c(O)cc3c(c1O2)CN(CCO)C3=O` (some centres not stated), the Potency result is “inactive”. In the case of `CC(C)(C)NCc1cc(Nc2ccnc3cc(Cl)ccc23)c2c(c1O)CCCC2`, the activity change, negative = inhibition is -4.19% [at 0.464 µM]. As for `CC12CCC3c4ccc(O)cc4CCC3C1CCC2OC1OC(C(=O)O)C(O)C(O)C1O` (configuration not stated), the Potency result was “inactive”. The same measure, in the same setting: with `COc1c(C)c2c(c(O)c1C/C=C(\C)CC/C=C(\C)CCC(=O)O)C(=O)OC2` the entry was “inactive”. On the same count and under the same terms, with `O=C(O[C@H]1[C@@H]2C=CO[C@@H](O[C@@H]3O[C@H](CO)[C@@H](O)[C@H](O)[C@H]3O)[C@@H]2[C@@]2(CO)O[C@@H]12)c1ccc(O)cc1` the entry was “inactive”; with `C[C@H]1[C@H](C)CC[C@]2(C(=O)O)CC[C@]3(C(=O)O)C(=CCC4[C@@]5(C)CC[C@H](O[C@@H]6O[C@H](C)[C@@H](O)[C@H](O)[C@H]6O)C(C)(C)C5CC[C@]43C)[C@H]12` (some centres not stated), “inactive”. `CC1(O)CCC2C(C(=O)O)=COC(OC3OC(CO)C(O)C(O)C3OC(=O)/C=C/c3ccc(O)cc3)C21` (configuration not stated): the Potency entry was “inactive”. Still for that read-out and setting: as for `C[C@]12CCC[C@](C)(C(=O)O)C1CCC13C=C(CO)C(CCC12)C3` (some centres not stated), the entry is “inactive”; as for `CC(=O)OC[C@]12[C@H](OC(C)=O)C(=O)[C@@H]3[C@@H](OC(C)=O)[C@@]14O[C@@]3(C)COC(=O)c1cccnc1[C@@H](C)[C@H](C)C(=O)O[C@@H]([C@H](OC(C)=O)[C@@H]2OC(C)=O)[C@]4(C)O`, “inactive”.

As for `CC(C)[C@H]1CCC(CO)=C[C@@H]1/C=C(\CO)C(=O)O`, the Potency entry was “inactive”. On the same count and under the same terms, with `CCOC(=O)Nc1nc2ccccc2[nH]1` the entry was “inactive”; with `NC(=O)[C@H]1CCCCc2c1[nH]c1ccc(Cl)cc21`, “inactive”; with `CC(C)(O)c1ccc2c(c1)C(O)CC1C(C)(C(=O)O)CCCC21C` (configuration not stated), “inactive”. Regarding `O=C(O)c1n[nH]c2c1C[C@H]1C[C@@H]21`, the Potency entry is “inactive”. As for `CC(=O)N[C@H]1[C@H](O[C@H]2CC[C@@]3(C)C(CC[C@]4(C)C3CC=C3C5CC(C)(C)CC[C@]5(C(=O)O)[C@H](O[C@@H]5O[C@H](CO)[C@@H](O)[C@H](O)[C@H]5O)C[C@]34C)C2(C)C)O[C@H](CO[C@@H]2OC[C@H](O)[C@H](O)[C@H]2O[C@@H]2OC[C@@H](O)[C@H](O)[C@H]2O)[C@@H](O)[C@@H]1O` (some centres not stated), the activity change, negative = inhibition is 2.58% [at 11.6 µM]. Consider `C[C@H]1CC[C@@]2(OC1)O[C@H]1CC3C4CC=C5C[C@H](O)C[C@@H](O[C@@H]6O[C@@H](C)[C@H](O)[C@@H](O)[C@H]6O[C@@H]6O[C@@H](C)[C@H](O)[C@@H](O)[C@H]6O)[C@]5(C)C4CC[C@]3(C)[C@H]1[C@@H]2C` (some centres not stated), for which the Potency result is “inactive”. On the same count and under the same terms, as for `C=C1[C@@H]2CC[C@@]3(C)[C@H](c4ccoc4)OC(=O)C[C@]13O[C@H]1CC(=O)C(C)(C)[C@H](CC(=O)OC)[C@]12C`, the entry is “inactive”. The same measure, in the same setting: with `CC(NC(=O)CC(=O)O)c1nc2ccccc2c(=O)[nH]1` (configuration not stated) the entry was “inactive”.

`O=S(=O)(Nc1ccc(C(O)(C(F)(F)F)C(F)(F)F)cc1)c1cccs1`: the Potency result was “inactive”. Consider `O=C1[C@H](O[C@@H]2O[C@H](CO)[C@@H](O)[C@H](O)[C@H]2O)Oc2ccccc2N1O`, for which the Potency entry is “inactive”.

For `CC[C@H]1OC(=O)C[C@@H](O)[C@H](C)[C@@H](O[C@@H]2O[C@H](C)[C@@H](O)[C@H](N(C)C)[C@H]2O)[C@@H](CCN2C[C@H](C)C[C@H](C)C2)C[C@@H](C)C(=O)/C=C/C(C)=C/[C@@H]1CO[C@@H]1O[C@H](C)[C@@H](O)[C@@H](OC)[C@H]1OC`, the Potency entry was “inactive”. As to `CC(=O)N1c2ccccc2C2(O)CC3C(=O)NC(CC(C)C)C(=O)N3C12` (configuration not stated), the Potency result was “inactive”. As for `CC(=O)O[C@H]1C[C@@H]2[C@]3(CC[C@]4(C)[C@@H](C5(C)CCC(C(C)(C)O)O5)[C@@H](O)C[C@@]24C)C[C@@]32CC[C@H](O[C@@H]3OC[C@@H](O)[C@H](O)[C@H]3O)C(C)(C)[C@H]12` (some centres not stated), the Potency result is “inactive”. The same measure, in the same setting: as for `CC(=O)O[C@H]1[C@H](Oc2ccccc2COC(=O)C2(O)C=CCCC2=O)O[C@H](CO)[C@@H](O)[C@@H]1O` (some centres not stated), the entry is “inactive”; as for `C[C@@H]1C(=O)O[C@H]2CC34[C@H]5C[C@@H](C(C)(C)C)C36[C@@H](OC(=O)[C@@H]6O)O[C@@]4(C(=O)O5)[C@]21O` (some centres not stated), “inactive”. The same measure, in the same setting: as for `O=C(c1ccc(F)cc1)C1CCN(CCn2c(=O)nc3n(c2=O)CCCC3)CC1`, the entry is “inactive”; as for `CC1=C(C)C(=O)OC(C(C)(O)C2CCC3C4CC=C5CC(OC6OC(COC7OC(CO)C(O)C(O)C7O)C(O)C(O)C6O)CC(O)C5(C)C4CCC32C)C1` (configuration not stated), “inactive”; as for `CCc1c(CC(N)=O)c2cc(OCCCP(=O)(O)O)ccc2n1Cc1ccccc1`, “inactive”.

For the origin of these results see PubChem BioAssay (NCATS).
